A selection: hits, their analogues and other compounds. The true share with any hit is near 2.8%.
Giardia killer: Giardia lamblia killing. Giardia lamblia trophozoite viability. 0.15% of 340,000 active. AID 540267. activity change, % at 7.66 µM, hits read low; in the data active = activity change below about -80%; inconclusive = between about -30% and that limit;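 also: parasites exposed to compound for two days anaerobically before the ATP read; % is scaled to controls: 0 for no effect and ±100 for the full control effect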
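ATP-content bioluminescence gauges trophozoite survival. Cells (100/well) receive compound and incubate anaerobically for 48 hrs at 37 deg C; detection reagent follows for 15-30 min at room temperature.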
B2AR arrestin: beta2AR (human) beta-arrestin recruitment activity. P07550. beta-arrestin recruitment to beta2AR, cell-based reporter. Potency, µM (highest dose often 46.1 µM), for inactives: top-dose activation, most hits filed as activators. 0.02% of 330,000 active. AID 492947; active = well fitted activation curve with a large enough effect; inconclusive = small, poorly fitted or top-dose-only effect;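 also: potency is read from the fitted curve at half-maximal effect; 0% = DMSO controls and full agonism = EC100 isoproterenol or metaproterenol; nearly all actives have a fitted effect of over 65% in size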
Target sequence (P07550 whole entry, looked up): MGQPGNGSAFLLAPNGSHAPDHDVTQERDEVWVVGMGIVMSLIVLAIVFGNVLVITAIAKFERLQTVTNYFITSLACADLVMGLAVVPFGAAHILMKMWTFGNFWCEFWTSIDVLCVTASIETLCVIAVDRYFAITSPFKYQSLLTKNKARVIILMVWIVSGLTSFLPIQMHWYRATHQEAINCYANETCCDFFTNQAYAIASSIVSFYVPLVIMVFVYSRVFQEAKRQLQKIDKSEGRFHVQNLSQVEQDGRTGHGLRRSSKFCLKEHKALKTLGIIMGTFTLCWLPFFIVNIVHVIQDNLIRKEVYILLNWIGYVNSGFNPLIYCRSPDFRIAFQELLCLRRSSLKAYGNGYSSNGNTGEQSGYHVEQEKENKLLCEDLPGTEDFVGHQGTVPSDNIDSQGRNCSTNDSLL
DRD3 agonist: D3 dopamine receptor (human) agonism. P35462. D3R DiscoveRx beta-arrestin cells, luminescence, 90 min. max activation, %. 0.58% of 410,000 active. AID 652048; in the data active = max activation above about 30%; also: 0% is about no effect
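Agonist mode: compounds and dopamine controls were applied to plated cells for 90 min at 37 degrees C after an overnight attachment at 1500 cells/well. Luminescent read-out followed 30 - 60 minutes at room temperature with DiscoveRx detection reagent.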
DRD3 antagonist: blocks the human D3 dopamine receptor; P35462; D3R cells, DiscoveRx beta-arrestin luminescence, antagonist mode; active compounds read low; max response, negative = inhibition, %; 2.5% of 360,000 active; AID 652054; in the data active = max response below about -50%; inconclusive = no clear call, values can overlap the other calls; also: % is scaled to controls: 0 for no effect and ±100 for the full control effect
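Cells expressing the human receptor were seeded at 1500 cells/well, incubated overnight at 37 degrees C in 5% CO2, then exposed to library compounds with dopamine controls for 90 minutes at 37 degrees C before luminescent detection.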
* hit, by the source's call; ? = inconclusive; · = no result shown.

SMILES	Giardia killer	B2AR arrestin	DRD3 agonist	DRD3 antagonist
O=c1[nH]c2ccccc2n1C1CCN(C(c2ccccc2OC(F)(F)F)c2nnnn2-c2ccc3c(c2)OCCO3)CC1 (centres undefined)	·	·	34.8*	13.3
CSc1ccc(CN2CCN(c3ccccc3C)CC2)cc1	14.3	0.4%	-9.9	-73.4*
CN(C)C1CCc2[nH]c3c(F)cc(F)cc3c2C1 (centres undefined)	·	·	-10.3	-104.7*
CCN1CCN(c2cc(N3CCCC3)c(F)cc2[N+](=O)[O-])CC1	-4.7	-0.5%	-37.9	-69.2*
CC(C)=CCN1CC[C@@]2(C)c3cc(O)ccc3C[C@@H]1[C@@H]2C	·	·	-23.8	·
COc1ccc(CN2CCN(c3ccccc3F)CC2)cc1O	13.5	0.4%	9.2	-70.2*
CC(=O)OC1N=C(c2ccccc2)c2ccccc2NC1=O (centres undefined)	-17.6	0.1%	8.5	-50.4*
[O]=[Sb]([OH])([OH])[c]1ccccc1	-3.3	·	·	·
CC1(C)CC(=O)C2=C(C1)NC(=O)C21C(C(=O)OC(C)(C)C)=C(N)Oc2ccc(Br)cc21 (centres undefined)	3.1	-0.1%	30.6*	30.5
C=C(C)[C@@]12OC3(c4ccccc4)O[C@@H]1C1[C@@H]4O[C@]4(CO)[C@@H](O)[C@]4(O)C(=O)C(C)=C[C@H]4[C@@]1(O3)[C@H](C)[C@H]2OC(=O)/C=C/C=C/c1ccccc1 (some centres undefined)	-15.7	·	-6.3	-61.3*
COc1ccccc1CN1CCN(Cc2ccc(Cl)cc2)CC1	11.4	0.2%	-14.6	-95.7*
COc1ccccc1N1CCN(Cc2ccc(Cl)cc2Cl)CC1	-13.3	-0.3%	-29.0	-84.7*
C[C@]12C=CC(=O)C=C1CC[C@@H]1[C@@H]2CC[C@]2(C)OC(=O)CC[C@@H]12	·	·	-6.9	·
CNC(=S)NC1CC2CCCC(C1)N2CC(C)C (centres undefined)	-0.4	-1.0%	-7.5	14.7
COc1ccccc1N1CCN(Cc2ccc(SC)cc2)CC1	-19.9	-0.8%	-20.1	-107.0*
COc1ccccc1N1CCN(Cc2ccc(F)cc2)CC1	8.8	0.2%	-3.6	-81.8*
O=P1(Oc2ccccc2)CC=CC(COC(c2ccccc2)(c2ccccc2)c2ccccc2)O1 (centres undefined)	-6.5	·	·	·
C=C1C(=O)OC2CC3(C)OC3CCC(C)=CC(OC(C)=O)C12 (centres undefined)	-11.5	·	-9.9	-51.9*
[H+].[H+].[Hg+2].[O-]B([O-])[O-].[c-]1ccccc1	·	·	-9.0	·
Cc1nc2ccccc2c(=O)n1-c1ccccc1Cl	·	·	8.1	·
Cc1ccc(CN2C3CCCC2CC(NC(=S)NCc2ccccc2)C3)cc1 (centres undefined)	-3.1	-0.3%	-18.9	-94.3*
O=C(CS(=O)C(c1ccccc1)c1ccccc1)NO (centres undefined)	·	·	8.8	·
CCc1ccc(CN2CCN(Cc3ccc(SC)cc3)CC2)cc1	8.6	-0.1%	-18.8	?
CN1CCN(c2cc(N3CCCC3)c([N+](=O)[O-])cc2F)CC1	5.1	0.5%	1.9	-78.5*
COc1ccc(CN2Cc3cnnn3-c3ccccc3C2C#N)cc1 (centres undefined)	-22.2	·	-34.0	-77.6*
SMILES	Giardia killer	B2AR arrestin	DRD3 agonist	DRD3 antagonist
CCC(=O)OC(Cc1ccccc1)(c1ccccc1)[C@H](C)CN(C)C (some centres undefined)	1.2	-0.8%	0.0	1.2
COc1cccc(C(c2nnnn2-c2ccc3c(c2)OCCO3)N2CCC(n3c(=O)[nH]c4ccccc43)CC2)c1OC (centres undefined)	·	·	2.7	22.9
CN1Cc2cnnn2-c2ccccc2C1C#N (centres undefined)	17.9	·	7.4	6.6
COc1ccc(CN2Cc3cnnn3-c3ccccc3C2c2ccccc2)cc1 (centres undefined)	0.2	·	-35.0	-25.4
Fc1ccccc1N1CCN(Cc2c(F)cccc2F)CC1	-1.8	0.2%	-8.7	?
CCC(=O)O[C@](Cc1ccccc1)(c1ccccc1)[C@H](C)CN(C)C	·	·	55.4*	·
Clc1cccc(N2CCNCC2)c1Cl	1.6	-0.1%	6.8	-56.0*
COC(=O)[C@@H](N)CCCN/C(N)=N/[N+](=O)[O-]	·	·	-9.2	·
O=C(N[C@H]1N=C(c2ccccc2F)c2cccc3c2N(CC3)C1=O)c1cc2ccccc2[nH]1	·	·	-8.1	·
c1ccc2c(CN3CCOCC3)c[nH]c2c1	5.1	-2.0%	-2.6	-22.2
O=[N+]([O-])c1cc([As](=O)(O)c2ccc(O)c([N+](=O)[O-])c2)ccc1O	-83.4*	-1.0%	-13.3	?
N#CC1c2ccccc2-n2nncc2CN1Cc1cc(Cl)cc(Cl)c1 (centres undefined)	22.5	·	-45.5	-109.3*

Screening data from PubChem BioAssay.
